Experimental data published in the supplement of paper PMC4466140.

B1: unnamed (peptide)
chain: RPKRRAPPPVPKKPS

Biological target: AgAbp1
Assay: SPOT peptide array binding signal intensity (averaged, normalized) (arbitrary units (background-subtracted, floor 0; scale differs between SH3 domains)); higher = stronger binding of the SH3 domain to the peptide
How it was run: (§1)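 The binding signal is the normalized, background-subtracted spot intensity averaged over replicates; its arbitrary units differ between domains. It was obtained by incubating 10 μg/ml GST-fused SH3 domains from four yeast species overnight at 4°C in TBS-based blocking buffer on cellulose membranes with synthetic 15-mer peptides, cysteines replaced by serines, then detecting with anti-GST antibody, HRP anti-mouse secondary and luminol.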

Row | Binder | SPOT peptide array binding signal intensity
1 | B1 | 5860

Biological target: AgBbc1
Assay: as above
How it was run: as §1

Row | Binder | SPOT peptide array binding signal intensity
2 | B1 | 1090

Biological target: AgBem1-D1
Assay: as above
How it was run: as §1

Row | Binder | SPOT peptide array binding signal intensity
3 | B1 | 166

Biological target: AgBzz1-D1
Assay: as above
How it was run: as §1

Row | Binder | SPOT peptide array binding signal intensity
4 | B1 | 3720

Biological target: AgBzz1-D2
Assay: as above
How it was run: as §1

Row | Binder | SPOT peptide array binding signal intensity
5 | B1 | 825

Biological target: AgCyk3
Assay: as above
How it was run: as §1

Row | Binder | SPOT peptide array binding signal intensity
6 | B1 | 1

Biological target: AgFus1
Assay: as above
How it was run: as §1

Row | Binder | SPOT peptide array binding signal intensity
7 | B1 | 63.5

Biological target: AgHof1
Assay: as above
How it was run: as §1

Row | Binder | SPOT peptide array binding signal intensity
8 | B1 | 380

Biological target: AgHse1
Assay: as above
How it was run: as §1

Row | Binder | SPOT peptide array binding signal intensity
9 | B1 | 294

Biological target: AgLsb1
Assay: as above
How it was run: as §1

Row | Binder | SPOT peptide array binding signal intensity
10 | B1 | 1120

Biological target: AgLsb4
Assay: as above
How it was run: as §1

Row | Binder | SPOT peptide array binding signal intensity
11 | B1 | 313

Biological target: AgMyo5
Assay: as above
How it was run: as §1

Row | Binder | SPOT peptide array binding signal intensity
12 | B1 | 124

Biological target: AgNbp2
Assay: as above
How it was run: as §1

Row | Binder | SPOT peptide array binding signal intensity
13 | B1 | 4930

Biological target: AgRvs167
Assay: as above
How it was run: as §1

Row | Binder | SPOT peptide array binding signal intensity
14 | B1 | 191

Biological target: AgSho1
Assay: as above
How it was run: as §1

Row | Binder | SPOT peptide array binding signal intensity
15 | B1 | 650

Biological target: AgSla1-D1-D2
Assay: as above
How it was run: as §1

Row | Binder | SPOT peptide array binding signal intensity
16 | B1 | 274

Biological target: AgSla1-D3
Assay: as above
How it was run: as §1

Row | Binder | SPOT peptide array binding signal intensity
17 | B1 | 577

Biological target: CaAbp1-D1
Assay: as above
How it was run: as §1

Row | Binder | SPOT peptide array binding signal intensity
18 | B1 | 2320

Biological target: CaAbp1-D2
Assay: as above
How it was run: as §1

Row | Binder | SPOT peptide array binding signal intensity
19 | B1 | 4720

Biological target: CaBbc1
Assay: as above
How it was run: as §1

Row | Binder | SPOT peptide array binding signal intensity
20 | B1 | 1840

Biological target: CaBem1-D1
Assay: as above
How it was run: as §1

Row | Binder | SPOT peptide array binding signal intensity
21 | B1 | 78.5

Biological target: CaBzz1-D1
Assay: as above
How it was run: as §1

Row | Binder | SPOT peptide array binding signal intensity
22 | B1 | 7010

Biological target: CaBzz1-D2
Assay: as above
How it was run: as §1

Row | Binder | SPOT peptide array binding signal intensity
23 | B1 | 4680

Biological target: CaCyk3
Assay: as above
How it was run: as §1

Row | Binder | SPOT peptide array binding signal intensity
24 | B1 | 55

Biological target: CaFus1
Assay: as above
How it was run: as §1

Row | Binder | SPOT peptide array binding signal intensity
25 | B1 | 350

Biological target: CaHof1
Assay: as above
How it was run: as §1

Row | Binder | SPOT peptide array binding signal intensity
26 | B1 | 0.5

Biological target: CaHse1
Assay: as above
How it was run: as §1

Row | Binder | SPOT peptide array binding signal intensity
27 | B1 | 666

Biological target: CaLsb1
Assay: as above
How it was run: as §1

Row | Binder | SPOT peptide array binding signal intensity
28 | B1 | ≤ 0

Biological target: CaLsb4
Assay: as above
How it was run: as §1

Row | Binder | SPOT peptide array binding signal intensity
29 | B1 | 2700

Biological target: CaMyo5
Assay: as above
How it was run: as §1

Row | Binder | SPOT peptide array binding signal intensity
30 | B1 | 2.5
